Results on 40 compounds are retold here after PubChem BioAssay (NCATS).

Values without a mark were called inactive. The source made the active and inactive calls. How the calls were made is not given here.
Potency means the concentration at half of the fitted maximal effect.

The test system of the assay is HIV-1 nucleocapsid protein NCp7 (binding to TG oligonucleotide). Kind of assay: HIV Nucleocapsid (AID 346).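 Further: potency is for inhibitors that block NC binding and lower polarization.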 Particulars: HIV-1 NC / fluorescein-TGTGTGTG probe, fluorescence polarization. A digest of the protocol:
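Fluorescence polarization binding of 100 nM HIV-1 NC to 10 nM fluorescein-labelled TG4xF oligonucleotide. Buffer was Hepes pH 7.5 with 250mM NaCl, 1uM ZnCl2, TCEP and 2-mercaptoethanol. Compounds were incubated 1 hr at room temperature before the read.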
Background: In fluorescence polarisation assays a small probe gives low polarisation when free and higher when bound to something large.
For the compound `N#CCCn1c(=O)cnc2cnc(Oc3cccc(Cl)c3)nc21`, the Potency was greater than 20 µM. `COc1ccc(-n2c(=O)c(CCc3ccccc3)nc3cnc(OC)nc32)cc1`: the Potency is greater than 20 µM.

For `FC(F)(F)c1ccccc1-c1nc(N2CCNCC2)c2ccccc2n1`, the Potency is greater than 20 µM. Take `O=c1c(-c2cccs2)nc2cnc(Nc3ccccc3)nc2n1C[C@H]1CCCO1`: the Potency was 4.11 µM (active). Next, `Clc1ccccc1-c1ccc2ncnc(NCc3cccnc3)c2c1`: greater than 20 µM; `Cc1cccc(CNc2ncncc2-c2cccc(NS(C)(=O)=O)c2)c1`: greater than 20 µM. Next, `COCC(=O)N1CCC2(CC1)CCN(C(c1ccccc1)c1ccccc1)CC2`: greater than 20 µM; `COc1ccc(CNc2cc(-c3cccnc3)ncn2)c(OC)c1`: greater than 20 µM. As to `O=c1cnc2cnc(OCc3ccccc3)nc2n1Cc1ccc(F)cc1`, the Potency was greater than 20 µM. For `c1ccc(Nc2nc(-c3ccc4c(c3)OCO4)nc3ccccc23)cc1`, the Potency is greater than 20 µM.

Consider `COCCn1c(=O)c(C)nc2cnc(OCc3ccccc3)nc21`, for which the Potency was greater than 20 µM. With `COc1ccccc1CN1CC[C@@]2(CCCN(C(=O)c3cc(C(F)(F)F)cc(C(F)(F)F)c3)C2)C1`, the Potency is greater than 20 µM. `COCCn1c(=O)c(-c2cc(F)cc(F)c2)nc2cnc(N(C)C)nc21`: the Potency is greater than 20 µM. The figure for `CN1CCN(c2ncc3nc(-c4ccc(Cl)cc4)c(=O)n(CCC#N)c3n2)CC1` is greater than 20 µM; for `CS(=O)(=O)Nc1cccc(-c2cncnc2-n2ccnc2)c1` it is greater than 20 µM; for `COc1ccc(Oc2ncc3nc(-c4ccc(OC)cc4)c(=O)n(CCC#N)c3n2)cc1` it is greater than 20 µM. `O=C(c1ccncc1)N1CCC2(CCN(Cc3nccs3)CC2)CC1`: the Potency is greater than 20 µM.

In the case of `COCCn1c(=O)cnc2cnc(Oc3ccc(OC)cc3)nc21`, the Potency was greater than 20 µM. Take `c1ccc(-c2ccc(N3CC4(CCNCC4)C3)cc2)cc1`: the Potency was greater than 20 µM. Turning to `N#Cc1ccccc1-c1ccc2ncnc(NCc3ccccc3)c2c1`, the Potency is greater than 20 µM.

Regarding `CN1CCN(c2ncc3nc(-c4ccc(Cl)cc4)c(=O)n(Cc4cccs4)c3n2)CC1`, the Potency is greater than 20 µM. Next, `COC(=O)N1CCC2(CCN(C(=O)Nc3cccc(C#N)c3)CC2)CC1`: greater than 20 µM; `Cc1ccccc1-c1cncnc1NCc1ccccc1`: greater than 20 µM; `N#Cc1cccc(NC(=O)N2CCC3(CC2)CCN(C(=O)c2cccc(F)c2)CC3)c1`: greater than 20 µM. Take `COc1ccccc1CNc1ncnc2ccc(-c3ccc(N(C)C)cc3)cc12`: the Potency was greater than 20 µM.

As for `CN(C)c1ncc2nc(-c3cccs3)c(=O)n(C3CC3)c2n1`, the Potency was 0.297 µM (active).

As to `COc1ncc2ncc(=O)n(Cc3cccs3)c2n1`, the Potency was greater than 20 µM. For `O=C(c1ccco1)N1CCC2(CC1)CN(c1ccccn1)C2`, the Potency was greater than 20 µM. In the case of `Cc1noc(C)c1-c1nccc(-n2ccnc2)n1`, the Potency was greater than 20 µM. Next, `CN(C)C(=O)c1ccc(-c2cncnc2NCc2cccs2)cc1`: greater than 20 µM; `COc1ccccc1-c1nc(NC2CC2)c2ccccc2n1`: greater than 20 µM; `Cc1ccccc1-c1ccc2ncnc(N3CCN(C)CC3)c2c1`: greater than 20 µM. For the compound `CN(C)C(=O)c1ccc(-c2ccc3ncnc(NC4CCNCC4)c3c2)cc1`, the Potency was greater than 20 µM.

Take `Cc1cnc(CNc2ccnc(-c3ccccc3C(F)(F)F)n2)cn1`: the Potency is greater than 20 µM. Consider `COc1ccc(-c2nc3cnc(Oc4cccc(Cl)c4)nc3n(CCC#N)c2=O)cc1`, for which the Potency was greater than 20 µM. For the compound `CN(C)c1ccc(-c2nc(N(C)Cc3ccco3)c3ccccc3n2)cc1`, the Potency is greater than 20 µM. As for `Cn1cc(-c2nc3cnc(N4CCNCC4)nc3n(-c3ccccc3)c2=O)c2ccccc21`, the Potency is greater than 4 µM. Take `CN1CCN(c2nc(-c3cccnc3)nc3ccccc23)CC1`: the Potency is greater than 20 µM. As to `COCCn1c(=O)c(C)nc2cnc(N3CCNCC3)nc21`, the Potency is greater than 20 µM. Next, `COc1ccc(-n2c(=O)c(-c3ccc(Cl)cc3)nc3cnc(N(C)C)nc32)cc1`: greater than 20 µM.
